# Test results reported in PubChem BioAssay AID1508600 (Functional Genomics Laboratory (NCATS/FGL), 2020).
# Out of some 53,000 sequences screened, about 3,700 (7%) were called active. The full list was thinned out, with actives kept by preference. Values without a mark were called inactive.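 The calls were made as follows: active = gene knockdowns whose robust z-score for IL-1 alpha signal is at least 2 or at most -2, so actives lie on both sides; inactive = the rest.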
# Test: Components of the Cytosolic LPS Sensing Pathway: Gene Identification via Genome-wide siRNA Screen;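 also: robust z of the log signal after scaling to non-targeting control siRNA wells of the plate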
# Settings: RAW264.7 macrophages, IL-1a HTRF, actives lie on both sides, screened at 100 nM (by protocol), cells primed 5 h with Pam3CSK4 first
# Procedure, shortened: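 Mouse macrophage line RAW264.7 is transfected with siRNA (100 nM final), grown 48h, primed with TLR ligand Pam3CSK4 5 h and given intracellular LipidA 24 h. IL-1a in supernatant is read by HTRF and viability by luminescence.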
row,Sequence,z-score
1,GGUACCUUAAACUCAUGAATT against Ifnb1,0.773
2,GGCUAUGACAAUGCCUACATT against Maged2,0.00495
3,CCCUUUCCUAUUUGUUAUGTT against Serpinb3d,0.754
4,GGCAUACAAAGCCCUCUAUTT against Kcnrg,-0.457
5,GGGAAAGAGAAAUUUAAAGTT against Kcne4,1.3
6,GGAGGCAUGCCCUAUGAAUTT against Zfp11,1.4
7,GGUGGAGAAAUCUGCUAAUTT against Lta4h,1.99
8,GGUAGACACCUUGUUCUUATT against Nap1l3,1.03
9,GGAUAGUCUCCUCAAAGAATT against Trmt10b,0.7
10,GGUUUUGUACUUUCAUAGATT against Fam111a,0.523
11,GCGGGCUUUGCUGAGAUUUTT against Zbtb48,0.604
12,GGUUUACCAGGAAAAUUGATT against Txnrd3,-1.09
13,CGGCUAGAUGAUCCUACCUTT against Tsga13,-0.542
14,GGAGUAGAUUUAAAAGGCATT against 4933440M02Rik,0.145
15,GCUGGAAUACGUUGAUAUATT against Kcnab3,3.68 (active)
16,GCUCAAAUCGUACAAGUGUTT against Panx1,0.214
17,CCUCUUAAAACAAUACCAATT against Olr1,1.37
18,UAGUGAGCAAGGAAUUGGATT against Gm20815,-0.238
19,GGAUUCGGACUUCAUAAUCTT against Dpp10,0.256
20,GGUAGCACUUACGUGAAAUTT against Mbd2,-0.655
21,GGACUAUGGUGGGAACUAGTT against Tas2r119,-0.564
22,GGCCUCGUCAUUUUACAGGTT against Mcee,0.098

row,Sequence,z-score
1,GCCACGGCCAGUAAAACAUTT against Cdcp1,0.335
2,GCAAAUUCCAGUGAAAGCCTT against Papola,1.12
3,GCAGAGCAUGCCUUACUGUTT against Eif4ebp1,4.39 (active)
4,CGUGUUCAGCGUAGAAACUTT against Ttll1,0.283
5,GGACAUCAUUACAAAGAUGTT against Rgs6,-0.608
6,GGUUCAAUUCACAGAGCGCTT against Mrpl21,1.37
7,GGUGCUGCUAGUGAACAAGTT against E2f4,5.64 (active)
8,GGAGUGUUUUACCUCUUUCTT against Nudt13,0.911
9,GGUUUACCUCUAUGCUAUGTT against Upk3a,1.39
10,GGUAGUGAUUACGAACCAATT against Hey1,0.605
11,CCUUACCCAGCAAUAAAAATT against Thegl,0.379
12,GGUCUCACUGAAAAUGAAATT against Ces1g,-0.656
13,GGAUACAGAAGGUUUUCUUTT against Abcd4,-0.137
14,GGAGAAUGGCCACGUAAAATT against Marcks,0.294
15,GGCAUAUGCCAGUAUCGGUTT against Defb8,-0.595
16,GGACUAUGCUGUCCAGAUCTT against Ntn1,-0.432
17,GGUAUCACUACUUUUUAGUTT against Eri3,-0.742
18,GGACAGGAUGAGUUUGACATT against Rhou,-1.52
19,GGUUCUAUAGGGCUCCGAATT against Tmem179b,4.23 (active)
20,CCUGGUAUCCAAGAGGAAGTT against Myt1,2.52 (active)
21,GGCAGUUCAAAAGACCACATT against Zcchc7,2.38 (active)
22,CCGGCUAUGAAGAUGAGUATT against Cox6a1,3.21 (active)

row,Sequence,z-score
1,CCGAGAACCUUAAACUCCCTT against Sowahc,0.161
2,GCAGUAGGUUGCACACAUATT against Art1,-2.11 (active)
3,GGUGUCAGGAUUUUAUAACTT against Etfbkmt,-0.182
4,GCUCAGAAAUCGGCUCAGATT against Ssbp2,-1.66
5,CGGCCUGGGUCCCGUGGACTT against Hs3st6,-1.18
6,GGAGCUAGCUGAGUUCAUGTT against Arhgap4,1.22
7,GCUCCUAUGGCAACAUCGUTT against Olfr303,2.11 (active)
8,GGUUGGUGAUGGCACAAACTT against Cct8,-0.469
9,GCAUGAAAAGGUAUUACUCTT against Exoc6,0.734
10,CCCACCUUACAUAUAUUGATT against Srr,0.25
11,GGGAAAGUGUGUAAUAAAUTT against Egflam,-0.774
12,GGGCCAAGAUACCAAGAGUTT against Spout1,-2.71 (active)
13,GGAUCUUCCUGGAUGCCAATT against Hps1,-2.61 (active)
14,GGCCCUCACAAUGAAUAUGTT against Efs,-0.115
15,GGCAUCAAGCACAAGAAAATT against Sys1,-1.16
16,CGCUUUAGUGACUUUCAAATT against Metrnl,-0.583
17,GCGACCAGCAGGUCAAAAUTT against Hoxd12,3.09 (active)
18,CGAACUGAAGGUUUUCAAUTT against Knstrn,0.422
19,GGAGCCUAUACUGAUUUAUTT against Tomm7,2.13 (active)
20,GGAGUAUGAUUCAGAAAUGTT against Scn11a,-0.607
21,GCUUAAUUUCAUUUCAAGGTT against B3gnt5,0.496
22,GGGAAACAGAUGAAAGAGUTT against Relch,0.0344

row,Sequence,z-score
1,GGAGACUAUUUCAUCUACUTT against Tnfsf15,0.347
2,CCAGACUACGGUGCUAAGATT against Defb21,2.49 (active)
3,CGUUUCAACAAGCUCGUGUTT against Rbmxl2,1.02
4,GGUGUUGAACAAAUUAACUTT against Pprc1,0.508
5,GGCAGAUUGUGAAAAAACUTT against Slc9a6,-0.503
6,CCAAGCUACCAGGGUUUUUTT against Abcb9,2.1 (active)
7,GGUGAUACCAUCACUUUGATT against Mark2,0.173
8,GCUACUCAGUCUUUACUAUTT against Telo2,-2.14 (active)
9,CGGCUCCAGGCAAAUAUGGTT against Ezh1,-1.64
10,CGAUACUGUGCAAAGAAUCTT against Nepro,0.231
11,GCAACGUGGUCAUCAAUCUTT against Ndufa9,-0.743
12,GGGAAUGGAAGAAUAUUCUTT against Dppa2,1.61
13,CGACCUUAAGCUAAGCAGUTT against Aff3,1.18
14,CCGUUGCCUGAUAAGUUCUTT against Klf3,0.576
15,GCUCAUCGGAGAGUUCUAUTT against Ube2h,0.594
16,GGCUCUCAACUAAAGCAGCTT against Snu13,-1.18
17,GCCAUAACCUACAUUGUCATT against Loxhd1,-2.86 (active)
18,GACCACACUCAUCCAGGCUTT against Gtpbp6,0.817
19,GGUGUAAGAACUUCAAGUUTT against Tlr9,0.199
20,GGCAGCUAUUGCUCUGGAATT against 5730596B20Rik,-0.293
21,GCUGUAUGGCUAAGCAGUGTT against Olfr113,-0.42
22,GGUCAAGAAUGUAGCUGAUTT against Atp6v0d1,-1.87

row,Sequence,z-score
1,CCUGAUCUUAAACAAAGAATT against 2610507B11Rik,-0.742
2,GCUUCCAAGAUGGAACUACTT against Psmb10,0.657
3,GGCUAUCACCUCCAACACCTT against Fkbp8,-1.04
4,GGAGAUCAACAGGAUUUUGTT against Gna15,-1.35
5,GGGAUUUCUGGAGAAAAUGTT against Csta2,-0.872
6,CGAAACUGGUCUUUAUACUTT against Tigd4,-1.27
7,GCUUAUGAGACUCAUUUAATT against Oser1,0.554
8,GGGAUUGAUUUCAACAAUGTT against Vmn1r33,0.464
9,GGACUUCUAGAGAACUUGUTT against 2900092C05Rik,-1.7
10,GGAAGGUAAUUGCUUUUAGTT against Gmeb1,0.533
11,GCUCCUACUGUCCAGCAAUTT against Dusp18,-0.642
12,GCUAGUCAUGCUACGGAAUTT against Aftph,0.601
13,GCUCGAUUGACCUCAUUCATT against Rhbdf2,-2.45 (active)
14,GGUAUAAGGUCAUAGAAUUTT against E230016K23Rik,0.429
15,GGGCAUCAUGAAACUAUGUTT against Kbtbd4,-2.59 (active)
16,CCAUGUCAAACACCUUAGUTT against Crebzf,1.26
17,GGAAUUGUCAGGUCUUGAATT against Tmem174,-0.311
18,GGUUUGCUGAGAAAUUAACTT against Btg3,0.958
19,GCCUUUACCCAAAUUAUCATT against Defb4,0.567
20,GGUGCAAUCAGGUAUUUCATT against Olfr917,-2.26 (active)
